Several values for one entry are separate records, joined by “and”; a condition that tells them apart may be missing. Identical values can stand only once. Inconclusive results are not listed. Where a call stands in place of a potency, no number is given. Activity calls are given as the source filed them. Unless noted, calls follow the shape of the dose curve; as a rule, active = well fitted curve in the direction sought with a large enough effect; inconclusive = small, poorly fitted or top-dose-only effect, or another doubt; inactive = no such curve, though single readings can be large; an effect the other way counts as inactive or inconclusive.
Legend:
[1] = Validation of Assay for Modulators of Lamin A Splicing (AID 1459; active = well fitted curve in the direction sought with a large enough effect in the signal ratio; the % refers to the signal ratio;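 also: cells exposed to compound for two days before reading; ratio rise marks activators and ratio drop marks inhibitors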)
Summary of the method: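 HeLa S3 lamin A-EGFP/DsRed2 stable clone, 600 cells/well, Opti-MEM 2% FBS; compounds by pin tool; 48 hrs, 37 °C/5% CO2; Acumen 488 nm scan, objects 10-100 um; GFP/RFP intensity ratio.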

[2] = qHTS Assay for Lipid Storage Modulators (AID 1519; calls by dose curve); details: Drosophila S3 cells, BODIPY lipid droplet/cell ratio, laser cytometry, cells loaded with oleic acid; for activity change, negative = inhibition: at 57.5 µM (top of the series)
Summary of the method: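 Cells seeded at 5,000 per well were treated with compounds over a concentration series and loaded with oleic acid (400 uM, as added). Lipid droplet fluorescence (488 nm excitation, 500-530 nm channel) was read by laser-scanning cytometry and normalized to 20 uM Triacsin C.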

[3] = target: DNA repair nuclease/redox regulator APEX1 (Homo sapiens) (UniProt P27695); assay: qHTS Validation Assay for Inhibitors of the Human Apurinic/apyrimidinic Endonuclease 1 (APE1) (AID 1705; also: potency is read from the fitted curve at half-maximal effect;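 as to activity change, negative = inhibition: TAMRA fluorescence gain over two minutes as APE1 cuts a quenched THF abasic duplex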)
Sequence of DNA repair nuclease/redox regulator APEX1 (Homo sapiens) (P27695 whole entry, looked up): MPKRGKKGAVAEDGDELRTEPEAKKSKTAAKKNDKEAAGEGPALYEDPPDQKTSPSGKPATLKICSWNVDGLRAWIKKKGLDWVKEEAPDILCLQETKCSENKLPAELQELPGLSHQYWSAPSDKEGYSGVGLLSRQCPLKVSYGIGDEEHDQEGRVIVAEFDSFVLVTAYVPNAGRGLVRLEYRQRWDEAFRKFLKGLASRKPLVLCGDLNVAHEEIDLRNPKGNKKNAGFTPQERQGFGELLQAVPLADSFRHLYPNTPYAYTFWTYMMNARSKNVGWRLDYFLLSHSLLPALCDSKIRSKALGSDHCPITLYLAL
Summary of the method: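 qHTS, 1536-well. APE1 + cpd 15 min RT → 50 nM TAMRA/BHQ-2 THF-abasic dsDNA substrate → kinetic fluorescence, 3 reads/60 s; delta(read3−read1) = reaction progress. No-enzyme buffer = negative control.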

[4] = Counterscreen for APE1 Inhibitors: Fluorescent Dye Displacement Validation Assay (AID 1707); also: potency is read from the fitted curve at half-maximal effect
Summary of the method: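 Compounds are scored by their ability to displace Thiazole Orange (250 nM) from a 50 nM TAMRA-tagged duplex bearing a tetrahydrofuran abasic site. Buffer is 50 mM Tris-HCl pH7.5, 50mM NaCl, 2 mM MgCl2, 0.01% Tween-20.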

[5] = target: Endonuclease 4 (Escherichia coli (strain K12)) (UniProt P0A6C1); assay: Counterscreen for APE1 Inhibitors: qHTS Validation Assay for Inhibitors of Endonuclease IV (AID 1708); also: potency is read from the fitted curve at half-maximal effect
Summary of the method: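 qHTS concentration-response format; LOPAC1280 tested under APE1-screen conditions. 2 nM enzyme, 15 min compound preincubation at RT, then 50 nM TAMRA/BHQ-2 abasic substrate; kinetic fluorescence read, three reads at 60 s intervals.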

[6] = qHTS for differential inhibitors of proliferation of Plasmodium falciparum line 7G8 (AID 1815);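 also: parasite growth measured after three days of incubation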; also: potency is read from the fitted curve at half-maximal effect
[7] = qHTS for differential inhibitors of proliferation of Plasmodium falciparum line GB4 (AID 1816); details: Potency: Plasmodium falciparum GB4 proliferation inhibition;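 also: parasite growth measured after 72 h incubation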; also: potency is read from the fitted curve at half-maximal effect
[8] = qHTS for differential inhibitors of proliferation of Plasmodium falciparum line 3D7 (AID 1876); also: potency is read from the fitted curve at half-maximal effect
[9] = qHTS for differential inhibitors of proliferation of Plasmodium falciparum line D10 (AID 1877);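 also: parasites grown with compound for 72 h before DNA staining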; also: potency is read from the fitted curve at half-maximal effect
[10] = qHTS for differential inhibitors of proliferation of Plasmodium falciparum line Dd2 (AID 1882); details: Potency: Plasmodium falciparum Dd2 proliferation inhibition; also: nearly all actives have a fitted effect of over 65% in size; also: potency is read from the fitted curve at half-maximal effect
Summary of the method: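 Dd2-infected erythrocytes (0.3% parasitemia, 2.5% hematocrit final) incubated with compound 72 h at 37 C, 5% CO2; lysed with saponin/Triton buffer containing SYBR Green I, incubated overnight in the dark, then read by fluorescence (485/535 nm). Normalized to 0.29 uM artemisinin and DMSO.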

[11] = qHTS for differential inhibitors of proliferation of Plasmodium falciparum line W2 (AID 1883); details: Potency: Plasmodium falciparum W2 proliferation inhibition;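 also: parasites grown with compound for 72 h before lysis and staining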; also: potency is read from the fitted curve at half-maximal effect
[12] = qHTS for differential inhibitors of proliferation of Plasmodium falciparum line HB3 (AID 1886); details: Potency: Plasmodium falciparum HB3 proliferation inhibition;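 also: parasites grown with compound for 72 h before SYBR Green readout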; also: potency is read from the fitted curve at half-maximal effect
[13] = target: Ferritin light chain (Equus caballus) (UniProt P02791); assay: qHTS Validation Assay for Identification of Novel General Anesthetics (AID 2323)
Sequence of Ferritin light chain (Equus caballus) (P02791 2-175 limits assumed): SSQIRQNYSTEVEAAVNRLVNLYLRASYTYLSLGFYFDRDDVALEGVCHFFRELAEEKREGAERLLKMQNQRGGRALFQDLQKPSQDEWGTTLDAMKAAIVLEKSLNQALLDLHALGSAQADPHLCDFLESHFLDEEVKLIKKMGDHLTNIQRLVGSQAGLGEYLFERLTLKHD
Summary of the method: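 Fluorescence at 535 nm (excitation 380 nm) reported loss of 1-AMA binding to horse-spleen apoferritin (10 uM) in PBS with 50% saturated 1-aminoanthracene, after 10 min room-temperature incubation with compound; values from Hill fits of normalized response.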

[14] = target: ATP-dependent DNA helicase Q1 (Homo sapiens) (UniProt P46063); assay: qHTS Validation Assay for Inhibitors of RecQ-Like Dna Helicase 1 (RECQ1) (AID 2353); also: potency is read from the fitted curve at half-maximal effect
Sequence of ATP-dependent DNA helicase Q1 (Homo sapiens) (P46063 whole entry, looked up): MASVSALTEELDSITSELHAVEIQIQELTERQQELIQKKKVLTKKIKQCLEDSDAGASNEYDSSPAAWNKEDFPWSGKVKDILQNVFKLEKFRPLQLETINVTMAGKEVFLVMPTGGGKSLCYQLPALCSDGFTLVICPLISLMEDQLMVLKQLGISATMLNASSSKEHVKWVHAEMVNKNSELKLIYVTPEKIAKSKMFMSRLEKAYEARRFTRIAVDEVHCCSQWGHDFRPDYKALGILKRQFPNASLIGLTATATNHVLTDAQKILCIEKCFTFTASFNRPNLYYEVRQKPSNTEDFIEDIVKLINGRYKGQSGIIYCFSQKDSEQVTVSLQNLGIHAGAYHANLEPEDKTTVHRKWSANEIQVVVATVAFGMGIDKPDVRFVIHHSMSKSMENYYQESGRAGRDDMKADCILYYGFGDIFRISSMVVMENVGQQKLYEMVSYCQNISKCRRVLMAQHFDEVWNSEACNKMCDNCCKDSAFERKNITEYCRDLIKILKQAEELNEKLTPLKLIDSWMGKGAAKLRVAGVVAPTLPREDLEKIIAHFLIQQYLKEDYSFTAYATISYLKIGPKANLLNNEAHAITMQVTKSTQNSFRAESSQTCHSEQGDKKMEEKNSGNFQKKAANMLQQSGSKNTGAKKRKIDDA
Summary of the method: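 50 nM RECQ1T1 preincubated 15 min with compound in Tris pH 8.0 buffer with MgCl2, DTT, Tween-20 and 2.5 ug/ml poly(dI-dC); started with 200 nM TAMRA/BHQ-2 forked duplex and 2 mM ATP. Unwinding read as fluorescence (525/598 nm), two reads 2 h apart.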

[15] = target: alpha-glucosidase (Oryza sativa, rice) (UniProt Q653V4); assay: Counterscreen for Glucocerebrosidase Inhibitors: qHTS Assay for Rice alpha-Glucosidase at pH 5.0 (AID 997)
Summary of the method: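 Rice alpha-glucosidase (4 nM final) with 400 uM 4-methylumbelliferyl-alpha-D-glucopyranoside in citrate buffer pH 5.0, 20 min at room temperature, stopped at pH 10; fluorescence 365/440 nm, compounds 0.7 nM–77 uM, AC50 from Hill fits.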

[16] = qHTS Assay for Modulators of Human Peripheral Myelin Protein 22 (PMP22) Expression/Activity (AID 1967; active = well fitted curve in the direction sought with a large enough effect in the signal ratio; the % refers to the signal ratio)
Summary of the method: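 Luminescence ratio of Pmp22 promoter-driven green luciferase to EF-alpha-driven red luciferase, in engineered mouse MSC80 Schwann cells, served as read-out. Compounds were incubated 24h; untreated cells defined 0% Activity; curves were classified by r2, magnitude and activity.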

[17] = target: RecQ-like DNA helicase BLM (Homo sapiens) (UniProt P54132); assay: qHTS Validation Assay for Inhibitors of Bloom's syndrome helicase (BLM) (AID 2364); also: potency is read from the fitted curve at half-maximal effect
Sequence of RecQ-like DNA helicase BLM (Homo sapiens) (P54132 whole entry, looked up): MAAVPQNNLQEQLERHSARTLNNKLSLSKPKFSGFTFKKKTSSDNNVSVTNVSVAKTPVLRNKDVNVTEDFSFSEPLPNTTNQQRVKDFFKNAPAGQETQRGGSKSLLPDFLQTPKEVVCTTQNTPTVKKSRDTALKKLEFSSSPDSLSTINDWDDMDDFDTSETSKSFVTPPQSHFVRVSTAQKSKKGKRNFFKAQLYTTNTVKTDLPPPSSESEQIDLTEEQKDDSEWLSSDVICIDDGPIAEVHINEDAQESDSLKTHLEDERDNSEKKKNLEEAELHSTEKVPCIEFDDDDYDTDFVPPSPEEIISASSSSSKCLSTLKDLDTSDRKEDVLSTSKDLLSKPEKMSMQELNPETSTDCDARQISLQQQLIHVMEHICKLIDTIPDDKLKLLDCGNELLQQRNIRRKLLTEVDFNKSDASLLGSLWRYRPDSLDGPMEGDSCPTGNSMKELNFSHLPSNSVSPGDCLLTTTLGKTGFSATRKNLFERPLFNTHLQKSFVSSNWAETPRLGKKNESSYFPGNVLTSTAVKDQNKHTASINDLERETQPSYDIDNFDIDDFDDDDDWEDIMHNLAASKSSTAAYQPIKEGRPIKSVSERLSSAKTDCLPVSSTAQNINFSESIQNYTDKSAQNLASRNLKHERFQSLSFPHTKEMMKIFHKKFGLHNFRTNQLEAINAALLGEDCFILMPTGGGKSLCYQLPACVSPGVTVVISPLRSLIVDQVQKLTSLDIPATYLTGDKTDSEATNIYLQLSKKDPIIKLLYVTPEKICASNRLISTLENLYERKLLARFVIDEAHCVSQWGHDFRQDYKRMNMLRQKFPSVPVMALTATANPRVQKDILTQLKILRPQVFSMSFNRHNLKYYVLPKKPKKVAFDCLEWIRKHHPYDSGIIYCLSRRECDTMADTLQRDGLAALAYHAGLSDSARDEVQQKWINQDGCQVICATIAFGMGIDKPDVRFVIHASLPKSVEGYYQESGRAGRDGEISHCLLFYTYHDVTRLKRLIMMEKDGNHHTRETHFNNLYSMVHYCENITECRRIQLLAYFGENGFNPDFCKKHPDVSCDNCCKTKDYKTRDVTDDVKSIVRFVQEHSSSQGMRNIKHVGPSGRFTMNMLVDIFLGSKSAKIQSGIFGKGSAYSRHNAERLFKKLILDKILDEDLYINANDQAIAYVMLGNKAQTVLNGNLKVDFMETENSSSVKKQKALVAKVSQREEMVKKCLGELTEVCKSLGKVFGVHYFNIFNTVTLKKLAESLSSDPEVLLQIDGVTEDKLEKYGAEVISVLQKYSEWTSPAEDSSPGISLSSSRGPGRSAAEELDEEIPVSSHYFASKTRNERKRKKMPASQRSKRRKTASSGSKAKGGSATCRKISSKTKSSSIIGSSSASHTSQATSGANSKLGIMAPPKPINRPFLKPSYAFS
Summary of the method: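 Forked 20-bp duplex substrate (200 nM, TAMRA/BHQ-2) plus 2 mM ATP added after 15 min compound preincubation with 50 nM enzyme, pH 8.0, poly(dI-dC) 2.5 ug/ml. Strand separation followed by fluorescence (525/598 nm) over 2 h, normalized to enzyme-free and DMSO controls.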

[18] = measured here: cell count channel max response
[19] = measured here: lipid channel max response

Row | SMILES | outcome [1] | activity change, negative = inhibition [2] | max response [2, 18] | max response [2, 19] | Potency [3] | Potency [4] | Potency [5] | Potency [6] | Potency [7] | Potency [8] | Potency [9] | Potency [10] | Potency [11] | Potency [12] | Potency [13] | Potency [14] | outcome [15] | outcome [16] | Potency [17]
1 | CC(=O)/C(C)=N/O | inactive | 2.05% (inactive) | 5.13% | 6.8% | inactive | inactive | inactive | inactive | inactive | inactive | inactive | inactive | inactive | inactive | inactive | inactive |  |  | 
2 | N[C@@H](CS(=O)O)C(=O)O | inactive | 4.63% (inactive) and 1.31% (inactive) | 10.5% and -12.6% | 17.1% and -9.76% | inactive | inactive | inactive | inactive | inactive | inactive | inactive | inactive | inactive | inactive | inactive | inactive | inactive | inactive | inactive
3 | CN1CCCC1CCOC(C)(c1ccccc1)c1ccc(Cl)cc1 (stereo not given) | inactive | 0.234% (inactive) | -30.3% | -27.1% | inactive | inactive | inactive | 5.01 µM (active) | 5.62 µM (active) | 3.98 µM (active) | 11.2 µM (active) | 10 µM (active) | 2.51 µM (active) | 5.01 µM (active) | inactive |  |  |  | 
4 | O=C(O)C1=CCCNC1 | inactive | 5.3% (inactive) and 2.39% (inactive) and 0.0791% (inactive) | 11.8% and 11.1% and -5.85% | 19.5% and 15.3% and -4.32% | inactive | inactive | inactive | inactive | inactive | inactive | inactive | inactive | inactive | inactive | inactive | inactive | inactive | inactive | 
5 | O=C(O)C1=CCNCC1 | inactive | 1.16% (inactive) and 3.31% (inactive) | -10.7% and 4.5% | -10.6% and 21.6% | inactive | inactive | inactive | inactive | inactive | inactive | inactive | inactive | inactive | inactive | inactive | inactive | inactive | inactive | 
6 | Nc1ccc(-c2nc3ccc(-c4nc5ccc(N)cc5[nH]4)cc3[nH]2)cc1 | inactive | -0.707% (inactive) | -29.1% | -26.6% | 28.2 µM (active) | 25.1 µM (active) | 22.4 µM (active) | 0.794 µM (active) | 0.891 µM (active) | 0.355 µM (active) | 0.708 µM (active) | 1 µM (active) | 0.251 µM (active) | 0.794 µM (active) | inactive | 8.91 µM (active) | inactive |  | 22.4 µM (active)
7 | O=C(O)/C=C/c1ccc(O)c(O)c1 | inactive | 3.74% (inactive) and 0.322% (inactive) | 0.683% and 6.48% | 7.03% and 6.69% | inactive | inactive | inactive | inactive | inactive | inactive | inactive |  | inactive | inactive | inactive | inactive | inactive |  | inactive
8 | Cc1ccc([N+](=O)[O-])cc1S(=O)(=O)N(C)C | inactive | -0.817% (inactive) and -0.0593% (inactive) | 1.19% and 66.8% | 0.358% and 67% | inactive | inactive | inactive | inactive | inactive | inactive | inactive | inactive | inactive | inactive | inactive |  | inactive | inactive | inactive
9 | NCCCCN=C(N)N | inactive | 6.41% (inactive) | 4.55% | 23.5% | inactive | inactive | inactive | inactive | inactive | inactive | inactive |  | inactive | inactive |  | inactive | inactive |  | 
10 | CCSC(=N)N | inactive | 3.43% (inactive) and 3.42% (inactive) and 1.1% (inactive) | 11.3% and -10.8% and -6.69% | 15.2% and -3.11% and -5.48% | inactive | inactive | inactive | inactive | inactive | inactive | inactive | inactive |  | inactive |  | inactive | inactive | inactive | 
11 | CC[N+](CC)(CC)CC(=O)Nc1c(C)cccc1C | inactive | 4.67% (inactive) | -3.7% | 2.48% | inactive | inactive | inactive | inactive | inactive | inactive | inactive | inactive | inactive | inactive |  | inactive | inactive | inactive | 
12 | O=C(O)Cc1ccc(O)c(O)c1 | inactive | -0.0553% (inactive) | -16.6% | -14.9% | 7.94 µM (active) | inactive | inactive |  | inactive | inactive | inactive | inactive |  | inactive |  | inactive | inactive |  | 
13 | O=C(O)c1ccccc1Nc1ccccc1 | inactive | 7.05% (inactive) and 0.0171% (inactive) | 2.57% and -16.2% | 11.5% and -17.1% | inactive | inactive | inactive | inactive | inactive | inactive | inactive |  | inactive | inactive | inactive | inactive | inactive |  | 
14 | NC1(C(=O)O)CCc2cc(C(=O)O)ccc21 (stereo not given) | inactive | -2.76% (inactive) | -17.6% | -22% | inactive | inactive | inactive | inactive | inactive | inactive | inactive | inactive | inactive | inactive | inactive | inactive |  | inactive | 
15 | CC(N)=O | inactive | -0.907% (inactive) | -17.4% | -17.3% | inactive | inactive | inactive | inactive | inactive | inactive | inactive |  | inactive | inactive | inactive | inactive | inactive |  | 

Source: PubChem BioAssay (NCATS)
